High-throughput results deposited in PubChem BioAssay by National Center for Advancing Translational Sciences (NCATS).
SW480 rerep: induces DNA re-replication in SW480 colon adenocarcinoma cells | SW480 DNA re-replication, Hoechst DNA content imaging, 48 h | AID 624297 | Potency, µM (titrated, usually from 46.1 µM), without a hit: at the top dose re-replication activation, most hits filed as activators | 340,000 compounds, 1.8% hits; note: potency is the fitted concentration of half-maximal effect; % of control where 0% means no effect; nearly all actives have a fitted effect of over 55% in size
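Cells (250 per well) received 23 nL compound or DMSO by pin tool and were kept 48 hr at 37 C, 5% CO2. Nuclei were then stained with Hoechst for 40 min and scanned for DNA content.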
DT40 TDP1 CPT: growth inhibition of DT40 Tdp1-/-;hTDP1 cells with camptothecin (screen for TDP1 inhibitors). 420,000 compounds, 12% hits. Potency, µM (doses to about 46.2 µM), for inactives: at the highest dose activity change, negative = growth inhibition, actives largely listed as inhibitors. chicken DT40 Tdp1-/-;hTDP1 cells + 20 nM CPT, ATP luminescence, 48 h; note: potency is the fitted concentration of half-maximal effect; % is set by controls: 0 for no effect and ±100 for the full control effect; nearly all actives have a fitted effect of over 55% in size
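Cell growth measured by CellTiter-Glo luminescence after a minimum 48 h, 37 C compound exposure with 20 nM CPT in Tdp1-knockout DT40 cells stably expressing hTDP1, seeded 400/well; qHTS titration format.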
MCF10A rerep: inducers of DNA re-replication in MCF 10A breast cells | MCF 10A DNA re-replication, Hoechst nuclear intensity, 48 h | Potency, µM (top dose mostly 46.1 µM), inactives show top-dose activity, positive = re-replication, actives largely listed as activators | 350,000 compounds, 2.9% hits | AID 624296; note: potency is the fitted concentration of half-maximal effect; % of control where 0% means no effect; nearly all actives have a fitted effect of over 50% in size
IL-1B inflam inh: inhibitors of inflammasome signaling (IL-1 beta secretion); THP-1 LPS/ATP IL-1B secretion, AlphaLISA, 16 h; active compounds read low; activity change, % at 57.5 µM; 360,000 compounds, 4.7% hits; in the data active = activity change below about -50%; inconclusive = mostly about -30% to -49%; note: % is set by controls: 0 for no effect and ±100 for the full control effect
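THP-1 cells pretreated 1 hr with compounds (up to 57.5 uM final), then stimulated with LPS (250 ng/mL final) plus ATP (1.25 mM final); secreted IL-1B measured by AlphaLISA after 16 hr, decreased signal indicating inhibition.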
DT40 TDP1 no CPT: qHTS for Inhibitors of human tyrosyl-DNA phosphodiesterase 1 (TDP1): qHTS in cells in absence of CPT; DT40 Tdp1-/- hTDP1 cells, no CPT, ATP luminescence, 48 h; 420,000 compounds, 15% hits; Potency, µM (doses to about 46.2 µM), for the others: at the top dose activity change, negative = growth inhibition, actives largely listed as inhibitors; note: potency is the fitted concentration of half-maximal effect; % is set by controls: 0 for no effect and ±100 for the full control effect; nearly all actives have a fitted effect of over 55% in size
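A cellular qHTS used chicken DT40 cells lacking endogenous Tdp1 but carrying stably transfected human TDP1. Compounds were applied without camptothecin, and cell growth kinetics were judged by ATP-dependent luminescence after ≥48 hr.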
Chronic BCR inh: blocks chronic active B-cell receptor signaling; Potency, µM (top dose mostly 46.1 µM), for the others: at the highest dose activity change, negative = inhibition, actives largely listed as inhibitors; 340,000 compounds, 0.05% hits; ABC-DLBCL IkBa-CBG/CBR reporter, luminescence ratio, 4 h; active = well fitted inhibition curve with a large enough effect in the signal ratio, with a control signal flat, not every such curve was filed as active; inconclusive = small, poorly fitted or top-dose-only effect, or effect the other way, or a change in a side signal; the % refers to the signal ratio;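 note: potency is the fitted concentration of half-maximal effect; plate controls were basal doxycycline-induced cells for no effect and cells given 10 µM MG132 for full effect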
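TMD8 ABC-DLBCL cells carrying doxycycline-inducible green luciferase fused to IkappaBalpha plus unfused red luciferase were exposed to compounds (up to 46 uM) for 4 hrs at 37C. Activity came from the overlap-corrected green/red luminescence ratio.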
An asterisk follows results filed as active; ? = inconclusive; nt = no result given; [ ] = another dose, or the depositor's remark. An excerpt weighted towards active compounds, which were near 19% of everything screened. Unless noted, calls come from the whole dose curve; as a rule, active = well fitted curve in the direction sought with a large enough effect; inconclusive = small, poorly fitted or top-dose-only effect, or another doubt; inactive = no such curve, though single readings can be large; an effect the other way counts as inactive or inconclusive.

SMILES	SW480 rerep	DT40 TDP1 CPT	MCF10A rerep	IL-1B inflam inh	DT40 TDP1 no CPT	Chronic BCR inh
Cc1ncoc1C(=O)N1CCOc2ccc(CN3CCN(c4ccccn4)CC3)cc2C1	nt	-7.2%[9.04 µM]	nt	nt	?	nt
CCOc1ccc(NC(=O)c2cc(S(=O)(=O)N3CCc4ccccc43)ccc2F)cc1	nt	8.2µM*	nt	nt	9.2µM*	?
Cc1noc(C)c1C(=O)N1CCC2(CC1)CCN(c1ccccn1)CC2	nt	-14.9%	nt	nt	?	nt
CN(C)CCCn1c(N)c(S(=O)(=O)c2ccccc2)c2nc3ccccc3nc21	?	18.4µM*	23.1µM*	-26.7	?	7.8%
O=C(CCc1nc2ccccc2c(=O)[nH]1)NNC(=O)c1ccc(F)cc1	-1.6%	-7.5%	-0.1%	18.5	15.9%	-6.4%
COc1ccc(N(CC(=O)N2c3ccccc3CC2C)S(=O)(=O)c2c(C)nn(C)c2C)cc1 (stereo not drawn)	-5.1%	?	0.0%	16.5	18.4µM*	5.4%
CCc1cccc(NC(=O)CN2Cc3ccccc3C2=O)c1	nt	3.3%	nt	nt	?	nt
COc1ccc(-c2nc3ccc(Cl)cn3c2CC(C)(C)C)cc1OC	nt	?	nt	0.0	-55.1%	nt
O=c1c2cc(N3CCOCC3)ccc2[nH]c(=S)n1Cc1ccco1	?	?	?	9.7	20.6µM*	?
CCN(CC(=O)Nc1ccc(OC)cc1)C(=O)CSCC(=O)Nc1cc(C)on1	9.5%	-3.3%	21.2%	-8.4	-4.9%	1.7%
CC(C)n1cnnc1SCC(=O)NNC(=O)COc1ccc(Cl)cc1	-4.2%	6.7%	-1.1%	5.6	3.5%	4.4%
COC(=O)C(Cc1cccc(C)n1)(c1ccccc1)c1ccccc1	-1.4%	?	5.9%	-15.8	-3.3%	0.0%
COc1ccccc1Nc1cc(C)nc(Nc2ccccc2OC)n1	16.7%	20.6µM*	?	-13.6	23.1µM*	?
COc1cccc(N2CCN(C(=O)c3cnn(-c4ccccc4Cl)c3C3CCN(C(=O)OC(C)(C)C)CC3)CC2)c1	nt	?	nt	nt	20.6µM*	nt
COc1ccccc1C(=O)NCc1ccccc1	-2.5%	?	3.9%	9.0	-15.0%	-7.0%
OCCCNCc1ccc(N(c2ccccc2)c2ccccc2)cc1	?	16.4µM*	38.4%	-94.1*	20.6µM*	?
CCOC(=O)N/N=C/c1ccccc1F	-1.2%	15.0%	-3.3%	4.0	10.3%	-13.6%
Cc1ccc(N2C(N)=C(C#N)C(c3ccsc3)C3=C2CC(C)(C)CC3=O)cc1 (stereo not drawn)	-1.6%[9.22 µM]	?	?	-55.0*	?	12.8%
CC(=O)CCc1c(C)[nH]c2ccccc2c1=O	-1.1%	-18.7%	-0.8%	-14.3	-13.6%	1.9%
Cc1ccccc1CNC(=O)c1ccc2nc(C(C)C)oc2c1	nt	-29.0%	nt	nt	-22.3%	nt
COc1ccc(CCN(C(=O)C(F)(F)F)C(C(=O)NC2CCCC2)c2cccs2)cc1 (stereo not drawn)	?	6.51µM*	-2.7%	-12.9	6.51µM*	17.9%
COC(=O)c1[nH]c2ccc(F)cc2c1NC(=O)Nc1ccc(OC)cc1	1.3%	?	-2.5%	11.8	6.51µM*	2.1%
Cc1nc2c(ccc3nc(NC(=O)c4ccc5c(c4)OCCO5)sc32)s1	?	15.8µM*	2.31µM*	?	18.4µM*	?
